# Assay outcomes: PubChem, Broad Institute
# The sample as a whole holds a higher share of hits than the screen did.
# IDE exosite inh: exo-site inhibitors of human insulin-degrading enzyme; P14735; purified IDE, FL-6b probe fluorescence polarization; stronger effect = lower value; z-score at 20 µM; 17,000 tested, 6.3% active; AID 1259349;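 active means z-score of -3 or lower, meaning strong loss of probe binding signal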;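 further: His-tagged human IDE residues 42-1019 made in E. coli with 30 nM FL-6b probe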
# Target sequence (P14735 42-1019 limits assumed): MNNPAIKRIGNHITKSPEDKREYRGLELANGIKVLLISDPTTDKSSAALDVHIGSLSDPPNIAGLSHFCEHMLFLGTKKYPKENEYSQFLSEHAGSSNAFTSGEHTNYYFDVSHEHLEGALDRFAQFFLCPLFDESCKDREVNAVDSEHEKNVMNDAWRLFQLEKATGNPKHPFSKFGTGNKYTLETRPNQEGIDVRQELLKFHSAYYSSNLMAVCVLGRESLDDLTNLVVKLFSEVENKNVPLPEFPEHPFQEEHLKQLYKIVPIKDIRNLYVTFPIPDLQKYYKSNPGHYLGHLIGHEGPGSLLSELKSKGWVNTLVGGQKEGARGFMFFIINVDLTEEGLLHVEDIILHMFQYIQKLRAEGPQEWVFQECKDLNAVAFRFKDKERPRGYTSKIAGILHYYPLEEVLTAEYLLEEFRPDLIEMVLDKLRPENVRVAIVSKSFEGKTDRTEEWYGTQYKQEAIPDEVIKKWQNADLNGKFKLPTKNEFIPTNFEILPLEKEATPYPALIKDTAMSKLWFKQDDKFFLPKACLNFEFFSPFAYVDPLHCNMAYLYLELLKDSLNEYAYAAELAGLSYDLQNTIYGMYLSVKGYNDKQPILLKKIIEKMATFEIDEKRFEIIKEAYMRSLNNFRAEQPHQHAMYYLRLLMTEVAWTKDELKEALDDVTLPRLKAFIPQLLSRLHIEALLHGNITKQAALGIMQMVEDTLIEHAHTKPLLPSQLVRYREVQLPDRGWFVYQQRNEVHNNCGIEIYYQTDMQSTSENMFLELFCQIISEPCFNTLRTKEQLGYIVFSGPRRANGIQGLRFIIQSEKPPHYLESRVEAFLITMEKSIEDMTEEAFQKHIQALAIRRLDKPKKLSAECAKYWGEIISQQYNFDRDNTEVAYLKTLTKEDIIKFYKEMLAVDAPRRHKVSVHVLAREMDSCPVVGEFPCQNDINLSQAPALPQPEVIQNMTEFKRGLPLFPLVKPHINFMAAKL
# Active calls of the source: *; ! = not active in a repeat.
SMILES,IDE exosite inh
O=C(c1ccc(F)cc1)N1CC(=O)N2[C@H](CO)[C@@H](c3ccc(-c4ccccc4F)cc3)[C@H]2C1,0.687
O=C(C1CCOCC1)N1C[C@@H]2N[C@H](C1)C2c1ccc(-c2ccccc2F)cc1 (stereo not given in full),-3.02*!
Cc1cccc(-c2ccc([C@@H]3[C@@H](CO)N4CCCCN(CCC(F)(F)F)C[C@@H]34)cc2)c1,-0.683
CCCNC(=O)N1CC(=O)N2[C@H](CO)[C@H](c3ccc(C#Cc4cccc(F)c4)cc3)[C@@H]2C1,-8.46*
COc1cccc(-c2ccc(C3[C@@H]4CN(C(=O)C5CCOCC5)C[C@H]3N4)cc2)c1 (stereo not given in full),-7.13*!
CCCC#Cc1ccc([C@H]2[C@@H](CO)N3C(=O)CN(C(=O)Cc4cccnc4)C[C@@H]23)cc1,-0.657
COc1cccc(-c2ccc([C@H]3[C@H](CO)N4C(=O)CN(C(=O)C5CCOCC5)C[C@@H]34)cc2)c1,-1.85
C/C=C/c1ccc([C@@H]2[C@@H](CO)N3CCCCN(C(=O)Nc4ccccc4F)C[C@@H]23)cc1,1.12
CNC[C@H]1Oc2c(NS(=O)(=O)c3ccc(Cl)cc3)cccc2C(=O)N([C@@H](C)CO)C[C@@H]1C,1.17
O=C(CN1CCOCC1)N1CCCCN2[C@@H](CO)[C@H](c3ccc(C#Cc4ccccc4F)cc3)[C@@H]2C1,-8.97*
O=C(c1cnccn1)N1CC(=O)N2[C@@H](CO)[C@@H](c3ccc(-c4ccc(F)cc4)cc3)[C@@H]2C1,3.11
CN(C)CC(=O)N1[C@H](CO)[C@H](c2ccc(C#CC3CCCCC3)cc2)[C@@H]1C#N,1.19
CC(=O)N1[C@H](CN(C(=O)c2ccc(F)cc2)C(C)C)[C@@H](c2ccccc2)[C@@H]1CO,1.78
C[C@@H]1CN([C@H](C)CO)C(=O)c2cc(NS(=O)(=O)c3cn(C)cn3)ccc2O[C@H]1CN(C)S(=O)(=O)c1ccc(F)cc1,-4.55*
COc1ccccc1NC(=O)N1CC(=O)N2[C@H](CO)[C@@H](c3ccc(-c4cccc(C)c4)cc3)[C@H]2C1,-0.507
Cc1cccc(-c2ccc([C@H]3[C@H](CO)N4CCCCN(CCC(F)(F)F)C[C@@H]34)cc2)c1,-0.213
O=C(c1cccc(F)c1)N1CCCCN2[C@H](C1)[C@H](c1ccc(/C=C/c3ccccc3)cc1)[C@@H]2CO,0.483
COc1ccc(-c2ccc([C@H]3[C@H]4CN(CC5CCOCC5)CCCCN4[C@H]3CO)cc2)cc1,0.748
CCC(=O)N1CC(=O)N2[C@H](C1)[C@@H](c1ccc(C#CCc3ccccc3)cc1)[C@@H]2CO,-2.54
O=C1N[C@@H](Cc2ccccc2)COCc2cn(nn2)CC[C@@H]1Cc1cccc(F)c1,0.904
Cn1cnc(S(=O)(=O)N2CCCCN3[C@H](C2)[C@@H](c2ccc(-c4cccc(F)c4)cc2)[C@@H]3CO)c1,0.693
CCCNC(=O)N1C[C@@H](C)[C@@H](OC)CN(C)C(=O)c2ccc(NC(=O)CC)cc2OC[C@@H]1C,-0.861
CN1CCN(C(=O)C[C@@H]2CC[C@@H]3[C@H](COC[C@H](O)CN3C(=O)c3ccccc3F)O2)CC1,0.476
C/C=C/c1ccc([C@H]2[C@H]3CN(C(=O)c4ccncc4)CC(=O)N3[C@H]2CO)cc1,0.604
N#C[C@@H]1[C@H](c2ccc(C3=CCCC3)cc2)[C@@H](CO)N1c1nc(-c2ccccc2)cs1,0.183
SMILES,IDE exosite inh
CC(C)C#Cc1ccc([C@@H]2[C@@H](CO)N3C(=O)CN(C(=O)Cc4cccnc4)C[C@H]23)cc1,4.88
COCC(=O)N1CCCCN2[C@H](CO)[C@@H](c3ccc(-c4ccc(F)cc4)cc3)[C@H]2C1,1.34
CCCC#Cc1ccc([C@H]2[C@H](CO)N3C(=O)CN(C(=O)c4cccnc4)C[C@@H]23)cc1,-1.16
Cc1cccc(-c2ccc([C@@H]3[C@H](CO)N4CCCCN(S(=O)(=O)c5cccc(C)c5)C[C@@H]34)cc2)c1,-2.78
O=S(=O)(c1ccccc1F)N1CCCCN2[C@@H](CO)[C@H](c3ccc(-c4cccnc4)cc3)[C@@H]2C1,2.16
C/C=C/c1ccc([C@H]2[C@@H](C#N)N(c3ncc(CC)s3)[C@@H]2CO)cc1,4.59
c1cncc(-c2ccc(C3[C@H]4CNC[C@@H]3N4Cc3ccc4c(c3)OCO4)cc2)c1 (stereo not given in full),3.94
COc1ccc(-c2ccc([C@H]3[C@@H](C#N)N[C@@H]3CO)cc2)cc1,3.12
O=C(C1CCOCC1)N1CC(=O)N2[C@H](CO)[C@@H](c3ccc(/C=C/c4ccccc4)cc3)[C@H]2C1,-2.07
CCCC#Cc1ccc([C@@H]2[C@H]3CN(C(=O)CN4CCOCC4)CC(=O)N3[C@H]2CO)cc1,4.21
COCC(=O)N1CC(=O)N2[C@H](CO)[C@@H](c3ccc(-c4cccnc4)cc3)[C@H]2C1,1.89
CC(C)CC#Cc1ccc([C@@H]2[C@@H](CO)N3C(=O)CN(C(=O)CN4CCOCC4)C[C@H]23)cc1,5.55
C/C=C/c1ccc([C@H]2[C@@H](CO)N(CCC)[C@@H]2CN(CC)C(=O)c2ccccn2)cc1,4.01
O=C(NC[C@H]1N[C@H](CO)[C@@H]1c1ccc(C2=CCCC2)cc1)C1CC1,1.28
OC[C@H]1[C@H](c2ccc(C#Cc3ccccc3F)cc2)[C@H]2CN(Cc3cncnc3)CCCCN21,-5.7*
O=C(C1CCC1)N1CC(=O)N2[C@H](CO)[C@H](c3ccc(-c4ccccc4F)cc3)[C@@H]2C1,-3.17*
CN(C)C(=O)c1cccc(-c2ccc([C@H]3[C@@H](CO)N4CCCCN(C(=O)C5CCC5)C[C@@H]34)cc2)c1,2.88
OC[C@H]1[C@H](c2ccc(C#Cc3ccccc3F)cc2)[C@@H]2CN(Cc3cncnc3)CCCCN12,-2.3
O=C(NC1CCCC1)N1CCCCN2[C@@H](CO)[C@H](c3ccc(-c4cccnc4)cc3)[C@@H]2C1,-2.95
COc1ccc(-c2ccc([C@H]3[C@H](CO)N4CCCCN(C(=O)NC(C)C)C[C@@H]34)cc2)cc1,-7.32*
O=C(NC[C@H]1N[C@H](CO)[C@@H]1c1ccc(-c2cncnc2)cc1)C1CCCCC1,-0.599
CN(C)C(=O)c1cccc(-c2ccc([C@H]3[C@@H](CO)N4CCCCN(CCC(F)(F)F)C[C@@H]34)cc2)c1,1.91
COc1ccc(C[C@H]2CCn3nncc3COCCCNC2=O)cc1,0.149
CS(=O)(=O)N1[C@H](CO)[C@H](c2ccccc2-c2ccccc2F)[C@@H]1C#N,-0.193
COc1ccc2c3c(n(C)c2c1)[C@@H](CO)N(C(=O)CN(C)C)CC31CCN(Cc2cncnc2)CC1,-1.02
SMILES,IDE exosite inh
O=C(C1CC1)N1CC(=O)N2[C@H](CO)[C@H](c3ccc(C#CC4CCCC4)cc3)[C@@H]2C1,3.05
C[C@@H]1CN([C@@H](C)CO)C(=O)c2cc(N(C)C)ccc2O[C@@H](C)CCCCO[C@@H]1CN(C)Cc1ccc(C(=O)O)cc1,1.15
CN1C(=O)c2cc(NC(=O)c3cnccn3)ccc2OC[C@@H]2O[C@@H](CC(=O)NCC3CCCCC3)CC[C@H]21,-0.0285
O=S(=O)(Cc1ccccc1)N1CCCCN2[C@H](CO)[C@@H](c3ccc(-c4cccnc4)cc3)[C@@H]2C1,-0.709
O=C(c1ccncc1)N1CC(=O)N2[C@H](C1)[C@@H](c1ccc(/C=C/c3ccccc3)cc1)[C@@H]2CO,-5.98*
O=C(C1CCOCC1)N1C[C@@H]2N[C@H](C1)C2c1ccc(-c2cncnc2)cc1 (stereo not given in full),3.12
O=C(c1ccncc1)N1CC(=O)N2[C@H](CO)[C@@H](c3ccc(/C=C/c4ccccc4)cc3)[C@@H]2C1,-1.02
